# Assay results published in paper PMC7862700, “An all-to-all approach to the identification of sequence-specific readers for epigenetic DNA modifications on cytosine”.
# Legend:
# Assay in all cases: DAPPL (digital affinity profiling via proximity ligation, sequencing); 10 mM Tris-HCl pH 7.5, 50 mM NaCl, 1 mM DTT, 4% glycerol, room temperature, 30 min; GST-TFs on glutathione beads, 16-mer random dsDNA library, 0.1% formaldehyde crosslink after washing; high values mean tight binding
# FLI1 = target: T1, FLI1 (Homo sapiens, UniProt Q01543 1-452); settings: protein: recombinant; tags: N-terminal GST; dsDNA, one strand shown
# T1 sequence: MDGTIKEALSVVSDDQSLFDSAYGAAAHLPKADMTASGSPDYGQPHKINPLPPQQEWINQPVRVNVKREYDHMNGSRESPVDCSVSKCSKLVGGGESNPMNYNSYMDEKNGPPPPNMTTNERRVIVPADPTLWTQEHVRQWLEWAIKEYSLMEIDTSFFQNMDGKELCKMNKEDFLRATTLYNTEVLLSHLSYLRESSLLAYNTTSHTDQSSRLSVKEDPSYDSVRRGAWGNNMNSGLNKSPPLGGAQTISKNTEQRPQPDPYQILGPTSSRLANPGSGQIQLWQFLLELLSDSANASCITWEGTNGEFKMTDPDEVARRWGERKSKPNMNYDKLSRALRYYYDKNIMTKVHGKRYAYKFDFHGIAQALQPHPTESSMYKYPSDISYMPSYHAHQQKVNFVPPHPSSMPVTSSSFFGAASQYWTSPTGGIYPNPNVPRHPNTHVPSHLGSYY
# How it was run: (§1)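 Each value of binding signal is a hexamer's read frequency for a factor divided by the same hexamer's frequency in the tag-only sample. Barcoded, bead-captured GST fusions of human transcription factors made in yeast were pooled with that sample and incubated with 200 nmole of a random double-stranded 16-mer DNA library in Tris/NaCl/DTT/glycerol buffer at room temperature for 30 min. Washing, 0.1% formaldehyde crosslinking, proximity ligation, PCR and Illumina NextSeq500 sequencing followed.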
# ELK1 = target: T2, ELK1 (Homo sapiens, UniProt P19419 1-428); settings: protein: recombinant; tags: N-terminal GST; dsDNA, one strand shown
# T2 sequence: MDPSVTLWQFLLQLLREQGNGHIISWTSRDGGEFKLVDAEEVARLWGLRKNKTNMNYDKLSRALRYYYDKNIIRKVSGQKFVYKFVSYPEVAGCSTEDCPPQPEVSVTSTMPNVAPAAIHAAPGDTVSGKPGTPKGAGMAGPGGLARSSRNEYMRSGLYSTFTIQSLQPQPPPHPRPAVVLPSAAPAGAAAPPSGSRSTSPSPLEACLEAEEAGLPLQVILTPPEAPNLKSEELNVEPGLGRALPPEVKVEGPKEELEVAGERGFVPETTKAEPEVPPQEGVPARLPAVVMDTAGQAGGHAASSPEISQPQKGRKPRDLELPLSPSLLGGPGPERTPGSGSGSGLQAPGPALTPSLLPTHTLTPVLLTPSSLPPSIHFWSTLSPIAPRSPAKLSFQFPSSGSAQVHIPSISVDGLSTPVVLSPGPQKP
# How it was run: as §1
# GABPA = target: T3, GABPA (Homo sapiens, UniProt Q06546 1-454); settings: protein: recombinant; tags: N-terminal GST; dsDNA, one strand shown
# T3 sequence: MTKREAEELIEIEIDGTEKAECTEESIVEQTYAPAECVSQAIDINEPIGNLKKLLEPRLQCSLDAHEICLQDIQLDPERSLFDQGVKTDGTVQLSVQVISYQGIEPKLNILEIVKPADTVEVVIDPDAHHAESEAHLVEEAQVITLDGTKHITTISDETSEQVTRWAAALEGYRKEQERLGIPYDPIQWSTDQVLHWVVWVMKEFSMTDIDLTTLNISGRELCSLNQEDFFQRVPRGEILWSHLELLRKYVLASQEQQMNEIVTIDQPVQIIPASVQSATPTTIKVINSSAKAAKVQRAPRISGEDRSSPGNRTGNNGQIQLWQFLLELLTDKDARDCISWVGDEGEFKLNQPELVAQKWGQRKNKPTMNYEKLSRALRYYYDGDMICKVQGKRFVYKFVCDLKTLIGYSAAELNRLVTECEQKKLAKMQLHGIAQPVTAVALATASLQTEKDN
# How it was run: as §1
# ERG = target: T4, ERG (Homo sapiens, UniProt P11308 1-479); settings: protein: recombinant; tags: N-terminal GST; dsDNA, one strand shown
# T4 sequence: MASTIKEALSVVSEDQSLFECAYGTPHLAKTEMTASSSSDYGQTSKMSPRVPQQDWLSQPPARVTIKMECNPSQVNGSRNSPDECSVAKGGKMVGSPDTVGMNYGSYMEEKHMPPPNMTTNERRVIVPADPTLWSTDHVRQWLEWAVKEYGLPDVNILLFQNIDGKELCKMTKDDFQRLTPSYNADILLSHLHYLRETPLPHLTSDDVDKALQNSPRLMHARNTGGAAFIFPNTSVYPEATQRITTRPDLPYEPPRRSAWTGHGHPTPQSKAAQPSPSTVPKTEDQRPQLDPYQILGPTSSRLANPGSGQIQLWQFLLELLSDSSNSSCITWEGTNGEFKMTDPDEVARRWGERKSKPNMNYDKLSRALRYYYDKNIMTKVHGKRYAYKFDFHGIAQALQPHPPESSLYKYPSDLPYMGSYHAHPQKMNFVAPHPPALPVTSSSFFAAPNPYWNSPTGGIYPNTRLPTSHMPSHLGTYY
# How it was run: as §1
# ELF1 = ELF1 (Homo sapiens, UniProt P32519 1-619); settings: protein: recombinant; tags: N-terminal GST; dsDNA, one strand shown
# How it was run: as §1
# EHF = target: T5, EHF (Homo sapiens, UniProt Q9NZC4 1-300); settings: protein: recombinant; tags: N-terminal GST; dsDNA, one strand shown
# T5 sequence: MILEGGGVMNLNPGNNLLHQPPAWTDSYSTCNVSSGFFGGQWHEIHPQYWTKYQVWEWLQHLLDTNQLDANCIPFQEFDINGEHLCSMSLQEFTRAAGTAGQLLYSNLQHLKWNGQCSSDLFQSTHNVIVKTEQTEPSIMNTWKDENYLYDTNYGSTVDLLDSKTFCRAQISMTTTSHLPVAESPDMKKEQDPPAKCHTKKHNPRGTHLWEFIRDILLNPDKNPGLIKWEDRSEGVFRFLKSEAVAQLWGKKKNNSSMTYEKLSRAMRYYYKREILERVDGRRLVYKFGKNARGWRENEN
# How it was run: as §1
# SPI1 = SPI1 (Homo sapiens, UniProt P17947 1-270); settings: protein: recombinant; tags: N-terminal GST; dsDNA, one strand shown
# How it was run: as §1
# SPIB = SPIB (Homo sapiens, UniProt Q01892 1-262); settings: protein: recombinant; tags: N-terminal GST; dsDNA, one strand shown
# How it was run: as §1
# ELK3 = target: T6, ELK3 (Homo sapiens, UniProt P41970 1-407); settings: protein: recombinant; tags: N-terminal GST; dsDNA, one strand shown
# T6 sequence: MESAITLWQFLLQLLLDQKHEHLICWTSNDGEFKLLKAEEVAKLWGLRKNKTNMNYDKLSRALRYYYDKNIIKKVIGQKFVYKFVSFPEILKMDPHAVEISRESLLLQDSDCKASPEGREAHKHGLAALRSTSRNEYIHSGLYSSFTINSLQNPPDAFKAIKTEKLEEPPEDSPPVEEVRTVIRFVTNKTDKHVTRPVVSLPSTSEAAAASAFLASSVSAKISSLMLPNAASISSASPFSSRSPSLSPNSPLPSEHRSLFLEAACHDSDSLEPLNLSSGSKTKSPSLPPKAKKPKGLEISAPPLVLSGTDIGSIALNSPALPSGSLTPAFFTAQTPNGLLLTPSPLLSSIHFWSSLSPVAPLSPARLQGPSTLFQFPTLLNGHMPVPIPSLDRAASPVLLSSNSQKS
# How it was run: as §1
# FEV = target: T7, FEV (Homo sapiens, UniProt Q99581 1-238); settings: protein: recombinant; tags: N-terminal GST; dsDNA, one strand shown
# T7 sequence: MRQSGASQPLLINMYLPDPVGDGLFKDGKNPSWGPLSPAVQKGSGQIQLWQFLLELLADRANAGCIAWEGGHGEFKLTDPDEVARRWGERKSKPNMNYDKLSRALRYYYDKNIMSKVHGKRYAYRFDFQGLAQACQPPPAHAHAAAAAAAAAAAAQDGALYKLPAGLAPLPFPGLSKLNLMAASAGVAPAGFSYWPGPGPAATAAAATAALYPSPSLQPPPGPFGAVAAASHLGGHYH
# How it was run: as §1
# ETV5 = ETV5 (Homo sapiens, UniProt P41161 1-510); settings: protein: recombinant; tags: N-terminal GST; dsDNA, one strand shown
# How it was run: as §1
# HSF1 = HSF1 (Homo sapiens, UniProt Q00613 1-529); settings: protein: recombinant; tags: N-terminal GST; chain copies: 3; dsDNA, one strand shown
# How it was run: as §1
# SPIC = target: T8, SPIC (Homo sapiens, UniProt Q8N5J4 1-248); settings: protein: recombinant; tags: N-terminal GST; dsDNA, one strand shown
# T8 sequence: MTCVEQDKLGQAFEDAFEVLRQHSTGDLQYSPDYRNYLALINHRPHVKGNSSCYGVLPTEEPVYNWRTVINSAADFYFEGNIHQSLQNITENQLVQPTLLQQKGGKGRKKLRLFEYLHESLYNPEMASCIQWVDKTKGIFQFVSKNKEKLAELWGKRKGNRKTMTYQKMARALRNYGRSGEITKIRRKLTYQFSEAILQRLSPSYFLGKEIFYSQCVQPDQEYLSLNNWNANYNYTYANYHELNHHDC
# How it was run: as §1
# ELF4 = ELF4 (Homo sapiens, UniProt Q99607 1-663); settings: protein: recombinant; tags: N-terminal GST; dsDNA, one strand shown
# How it was run: as §1
# ELK4 = target: T9, ELK4 (Homo sapiens, UniProt P28324-2 1-405); settings: protein: recombinant; tags: N-terminal GST; dsDNA, one strand shown
# T9 sequence: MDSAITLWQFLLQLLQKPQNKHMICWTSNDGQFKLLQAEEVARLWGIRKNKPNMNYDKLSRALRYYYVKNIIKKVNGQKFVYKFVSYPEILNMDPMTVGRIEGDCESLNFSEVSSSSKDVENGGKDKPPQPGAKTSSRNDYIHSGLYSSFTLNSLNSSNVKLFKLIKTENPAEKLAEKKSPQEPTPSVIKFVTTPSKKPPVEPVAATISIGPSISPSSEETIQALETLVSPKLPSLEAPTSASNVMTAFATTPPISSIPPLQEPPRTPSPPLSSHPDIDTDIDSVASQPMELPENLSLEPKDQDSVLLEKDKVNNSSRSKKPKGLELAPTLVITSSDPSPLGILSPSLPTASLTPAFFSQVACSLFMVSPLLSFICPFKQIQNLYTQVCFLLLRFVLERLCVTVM
# How it was run: as §1
# ETV2 = target: T10, ETV2 (Homo sapiens, UniProt O00321 1-342); settings: protein: recombinant; tags: N-terminal GST; dsDNA, one strand shown
# T10 sequence: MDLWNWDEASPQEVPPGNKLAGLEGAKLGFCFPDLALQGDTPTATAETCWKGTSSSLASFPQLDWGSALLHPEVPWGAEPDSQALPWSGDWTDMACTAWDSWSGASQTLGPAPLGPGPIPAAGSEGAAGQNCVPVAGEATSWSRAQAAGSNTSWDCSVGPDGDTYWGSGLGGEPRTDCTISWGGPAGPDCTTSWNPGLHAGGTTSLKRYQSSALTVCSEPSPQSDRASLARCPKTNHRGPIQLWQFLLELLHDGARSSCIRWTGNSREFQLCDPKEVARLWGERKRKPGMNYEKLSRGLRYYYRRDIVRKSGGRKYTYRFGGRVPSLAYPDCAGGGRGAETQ
# How it was run: as §1
# ELF3 = target: T11, ELF3 (Homo sapiens, UniProt P78545 1-371); settings: protein: recombinant; tags: N-terminal GST; dsDNA, one strand shown
# T11 sequence: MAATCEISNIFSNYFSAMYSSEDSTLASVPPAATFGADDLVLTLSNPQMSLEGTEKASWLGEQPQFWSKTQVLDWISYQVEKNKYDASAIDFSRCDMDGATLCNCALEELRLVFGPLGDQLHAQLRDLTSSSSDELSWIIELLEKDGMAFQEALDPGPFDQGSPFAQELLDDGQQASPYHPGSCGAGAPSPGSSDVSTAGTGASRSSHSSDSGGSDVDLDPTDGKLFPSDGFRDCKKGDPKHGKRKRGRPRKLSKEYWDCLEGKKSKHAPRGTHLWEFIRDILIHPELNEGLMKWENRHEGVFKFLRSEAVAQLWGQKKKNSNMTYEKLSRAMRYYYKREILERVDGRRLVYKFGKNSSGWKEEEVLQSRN
# How it was run: as §1
# CRX = CRX (Homo sapiens, UniProt O43186 1-299); settings: protein: recombinant; tags: N-terminal GST; dsDNA, one strand shown
# How it was run: as §1
# ETV1 = ETV1 (Homo sapiens, UniProt P50549 1-477); settings: protein: recombinant; tags: N-terminal GST; dsDNA, one strand shown
# How it was run: as §1
# Chain of ETV5 (P41161 whole entry): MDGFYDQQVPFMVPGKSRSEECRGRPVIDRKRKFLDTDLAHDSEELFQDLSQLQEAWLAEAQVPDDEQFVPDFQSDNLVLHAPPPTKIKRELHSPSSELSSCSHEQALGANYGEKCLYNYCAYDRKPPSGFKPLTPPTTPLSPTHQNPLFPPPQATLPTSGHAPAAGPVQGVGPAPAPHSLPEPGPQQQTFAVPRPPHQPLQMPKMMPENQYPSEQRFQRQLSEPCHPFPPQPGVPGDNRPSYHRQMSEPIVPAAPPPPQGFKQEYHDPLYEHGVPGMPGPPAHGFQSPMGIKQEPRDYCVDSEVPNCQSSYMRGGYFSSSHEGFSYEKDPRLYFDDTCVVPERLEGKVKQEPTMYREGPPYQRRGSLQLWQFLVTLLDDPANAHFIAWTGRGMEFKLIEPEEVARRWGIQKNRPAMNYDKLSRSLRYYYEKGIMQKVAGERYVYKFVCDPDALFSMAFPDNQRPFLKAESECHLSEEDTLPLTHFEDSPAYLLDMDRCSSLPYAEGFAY
# Chain of ETV1 (P50549 whole entry): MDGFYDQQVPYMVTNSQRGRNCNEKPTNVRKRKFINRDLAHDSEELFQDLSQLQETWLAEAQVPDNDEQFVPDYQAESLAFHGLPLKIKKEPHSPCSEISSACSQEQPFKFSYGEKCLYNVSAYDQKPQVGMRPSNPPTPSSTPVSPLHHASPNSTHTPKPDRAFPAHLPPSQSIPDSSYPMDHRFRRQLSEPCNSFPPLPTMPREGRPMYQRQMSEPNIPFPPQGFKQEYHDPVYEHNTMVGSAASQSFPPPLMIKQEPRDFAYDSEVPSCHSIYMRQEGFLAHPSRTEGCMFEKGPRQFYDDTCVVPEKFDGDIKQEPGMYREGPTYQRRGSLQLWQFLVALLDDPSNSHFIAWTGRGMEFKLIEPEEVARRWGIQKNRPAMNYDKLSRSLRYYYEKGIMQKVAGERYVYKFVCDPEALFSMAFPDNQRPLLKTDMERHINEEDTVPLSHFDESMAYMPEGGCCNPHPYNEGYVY
# Chain of CRX (O43186 whole entry): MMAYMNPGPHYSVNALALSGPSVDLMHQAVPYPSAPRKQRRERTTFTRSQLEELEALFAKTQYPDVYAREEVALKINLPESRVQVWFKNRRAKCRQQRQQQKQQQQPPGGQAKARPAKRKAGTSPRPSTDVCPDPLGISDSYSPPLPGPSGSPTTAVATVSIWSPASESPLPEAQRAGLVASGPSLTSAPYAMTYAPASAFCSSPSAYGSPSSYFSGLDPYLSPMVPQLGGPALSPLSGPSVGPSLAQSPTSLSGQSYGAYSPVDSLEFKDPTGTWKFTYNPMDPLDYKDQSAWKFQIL
# Chain of ELF1 (P32519 whole entry): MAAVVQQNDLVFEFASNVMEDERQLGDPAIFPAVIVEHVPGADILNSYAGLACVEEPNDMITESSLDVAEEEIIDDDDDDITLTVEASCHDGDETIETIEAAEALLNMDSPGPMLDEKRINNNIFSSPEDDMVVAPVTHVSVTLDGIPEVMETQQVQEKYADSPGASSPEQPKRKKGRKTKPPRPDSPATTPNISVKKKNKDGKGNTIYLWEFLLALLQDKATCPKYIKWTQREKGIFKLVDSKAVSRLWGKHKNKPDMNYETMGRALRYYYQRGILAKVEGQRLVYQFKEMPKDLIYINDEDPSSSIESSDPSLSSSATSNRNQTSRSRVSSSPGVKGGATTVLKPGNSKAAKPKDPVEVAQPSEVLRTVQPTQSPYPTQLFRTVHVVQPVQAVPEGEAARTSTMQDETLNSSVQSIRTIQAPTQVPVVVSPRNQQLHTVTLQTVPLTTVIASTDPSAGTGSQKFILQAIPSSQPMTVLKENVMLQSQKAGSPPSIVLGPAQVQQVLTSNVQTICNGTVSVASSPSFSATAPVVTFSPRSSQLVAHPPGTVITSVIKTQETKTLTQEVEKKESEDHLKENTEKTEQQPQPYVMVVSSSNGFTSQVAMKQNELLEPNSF
# Chain of HSF1 (Q00613 whole entry): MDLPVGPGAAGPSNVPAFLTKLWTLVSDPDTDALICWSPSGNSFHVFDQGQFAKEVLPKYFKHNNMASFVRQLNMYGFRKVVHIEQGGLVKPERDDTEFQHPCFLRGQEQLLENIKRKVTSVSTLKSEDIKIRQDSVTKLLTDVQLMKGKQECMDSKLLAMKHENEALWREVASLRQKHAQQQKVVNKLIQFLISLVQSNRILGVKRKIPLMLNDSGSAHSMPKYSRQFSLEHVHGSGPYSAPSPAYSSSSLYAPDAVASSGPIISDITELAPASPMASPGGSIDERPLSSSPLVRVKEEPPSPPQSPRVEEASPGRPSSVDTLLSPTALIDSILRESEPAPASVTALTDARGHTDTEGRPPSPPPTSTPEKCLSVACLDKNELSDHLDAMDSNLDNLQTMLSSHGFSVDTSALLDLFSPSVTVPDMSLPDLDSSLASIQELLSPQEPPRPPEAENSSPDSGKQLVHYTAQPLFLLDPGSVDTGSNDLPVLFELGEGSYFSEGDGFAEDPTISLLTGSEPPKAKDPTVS
# Chain of ELF4 (Q99607 whole entry): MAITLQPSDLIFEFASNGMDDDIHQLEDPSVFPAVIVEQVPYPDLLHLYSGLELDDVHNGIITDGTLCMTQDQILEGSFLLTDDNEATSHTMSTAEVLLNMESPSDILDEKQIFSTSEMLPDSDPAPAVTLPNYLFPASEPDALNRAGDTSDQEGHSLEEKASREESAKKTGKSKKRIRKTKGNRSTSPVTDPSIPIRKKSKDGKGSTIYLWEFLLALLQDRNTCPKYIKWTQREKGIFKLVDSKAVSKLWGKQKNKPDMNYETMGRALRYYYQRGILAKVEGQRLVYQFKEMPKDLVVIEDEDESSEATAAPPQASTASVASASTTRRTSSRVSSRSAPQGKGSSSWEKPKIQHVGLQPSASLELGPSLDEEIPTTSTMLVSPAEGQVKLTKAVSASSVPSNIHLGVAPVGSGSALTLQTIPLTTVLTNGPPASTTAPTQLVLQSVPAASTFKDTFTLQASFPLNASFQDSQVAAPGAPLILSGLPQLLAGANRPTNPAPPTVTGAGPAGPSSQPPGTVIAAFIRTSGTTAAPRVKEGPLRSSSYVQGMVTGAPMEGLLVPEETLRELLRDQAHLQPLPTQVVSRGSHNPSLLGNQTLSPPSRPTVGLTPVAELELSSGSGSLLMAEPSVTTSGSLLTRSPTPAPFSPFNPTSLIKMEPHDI
# Chain of SPIB (Q01892 whole entry): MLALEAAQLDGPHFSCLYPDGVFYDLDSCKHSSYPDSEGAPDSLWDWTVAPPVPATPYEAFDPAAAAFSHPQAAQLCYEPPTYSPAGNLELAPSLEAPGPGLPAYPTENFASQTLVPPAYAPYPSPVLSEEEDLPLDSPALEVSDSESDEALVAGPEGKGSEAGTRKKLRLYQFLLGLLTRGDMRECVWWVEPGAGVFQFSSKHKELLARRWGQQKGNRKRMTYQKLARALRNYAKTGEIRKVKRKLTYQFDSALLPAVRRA
sequence,measurement,setting,value
TTAGGG,binding signal,FLI1,"1.03 fold enrichment (6-mer frequency, TF over GST control)"
same,binding signal,ELK1,"1.14 fold enrichment (6-mer frequency, TF over GST control)"
same,binding signal,GABPA,"1.13 fold enrichment (6-mer frequency, TF over GST control)"
same,binding signal,ERG,"1.15 fold enrichment (6-mer frequency, TF over GST control)"
same,binding signal,ELF1,"1.11 fold enrichment (6-mer frequency, TF over GST control)"
same,binding signal,EHF,"1.13 fold enrichment (6-mer frequency, TF over GST control)"
same,binding signal,SPI1,"1.25 fold enrichment (6-mer frequency, TF over GST control)"
same,binding signal,SPIB,"1.17 fold enrichment (6-mer frequency, TF over GST control)"
same,binding signal,ELK3,"1.07 fold enrichment (6-mer frequency, TF over GST control)"
same,binding signal,FEV,"1.13 fold enrichment (6-mer frequency, TF over GST control)"
same,binding signal,ETV5,"1.16 fold enrichment (6-mer frequency, TF over GST control)"
same,binding signal,HSF1,"1.48 fold enrichment (6-mer frequency, TF over GST control)"
same,binding signal,SPIC,"1.04 fold enrichment (6-mer frequency, TF over GST control)"
same,binding signal,ELF4,"1.16 fold enrichment (6-mer frequency, TF over GST control)"
same,binding signal,ELK4,"1.02 fold enrichment (6-mer frequency, TF over GST control)"
same,binding signal,ETV2,"1.15 fold enrichment (6-mer frequency, TF over GST control)"
same,binding signal,ELF3,"1.2 fold enrichment (6-mer frequency, TF over GST control)"
same,binding signal,CRX,"2.19 fold enrichment (6-mer frequency, TF over GST control)"
same,binding signal,ETV1,"1.03 fold enrichment (6-mer frequency, TF over GST control)"
